Only some compounds are listed: those with a hit (about 1.2% of all), similar ones and a draw of the others.
GLA inh pH 4.5: inhibitors of human alpha-galactosidase A at pH 4.5; 230,000 tested, under 10 active; AID 1467; activity change, negative = inhibition, % at 105 µM; purified enzyme, 4-MU-alpha-Gal fluorescence, pH 4.5;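 also: 0% = full activity with enzyme and -100% = basal without enzyme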
Target sequence (P06280 whole entry, looked up): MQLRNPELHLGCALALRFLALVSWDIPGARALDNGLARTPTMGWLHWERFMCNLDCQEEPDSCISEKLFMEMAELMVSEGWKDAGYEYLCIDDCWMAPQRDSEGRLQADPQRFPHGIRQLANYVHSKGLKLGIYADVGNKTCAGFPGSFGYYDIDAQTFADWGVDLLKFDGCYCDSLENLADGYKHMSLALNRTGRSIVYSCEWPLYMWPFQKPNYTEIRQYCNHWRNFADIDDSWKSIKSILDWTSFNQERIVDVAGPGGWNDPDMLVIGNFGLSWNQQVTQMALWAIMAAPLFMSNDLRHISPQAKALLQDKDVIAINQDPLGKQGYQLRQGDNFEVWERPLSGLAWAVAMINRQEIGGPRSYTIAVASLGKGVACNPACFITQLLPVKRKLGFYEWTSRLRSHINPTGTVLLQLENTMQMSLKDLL
ERK EGF inh: EGF-driven ERK pathway inhibition | HEK293-V1b, EGF-stimulated phospho-ERK AlphaScreen | Potency, µM (top dose mostly 11.5 µM), for inactives: top-dose activity change, negative = inhibition, actives largely listed as inhibitors | 130,000 compounds, 0.41% hits | AID 1454;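 also: potency is read from the fitted curve at half-maximal effect; plate controls were stimulated vehicle wells for no effect and unstimulated vehicle basal for full effect; nearly all actives have a fitted effect of over 55% in size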
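In this qHTS, HEK293 cells with stable type-1 vasopressin (V1b) receptor were exposed to compound at 37C for 30 min, stimulated 5 min with EGF at 25 nM, lysed, and probed for phospho-ERK by AlphaScreen.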
HTT aggregate: inhibitors of mutant huntingtin aggregate formation in PC12 cells | PC12 HttQ103-GFP aggregates, Acumen cytometry, 40 h | Potency, µM (highest dose often 46.1 µM), for the others: at the top dose activity change, negative = inhibition, hits mostly inhibitors | 220,000 compounds, 1.1% hits | AID 1688; also: potency is read from the fitted curve at half-maximal effect; % is scaled to controls: 0 for no effect and ±100 for the full control effect; nearly all actives have a fitted effect of over 60% in size
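Ecdysone-promoter PC12 model expressing HTT exon 1 Q103 fused to GFP, induced by tebufenozide at 100 nM final. Compounds titrated; aggregates sized 1–25 µm scored on a 488 nm laser cytometer.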
HTT ATP protect: protects HTT-Q103 PC12 cells, measured by ATP. PC12 HTT-Q103 induced, cytoprotection, ATP luminescence, 40 h. 230,000 compounds, 0.14% hits. Potency, µM (highest dose often 56.4 µM), for the others: cytoprotection (ATP increase), most hits filed as activators; also: potency is read from the fitted curve at half-maximal effect; % of control where 0% means no effect; nearly all actives have a fitted effect of over 45% in size
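PC12 cells with ecdysone-inducible HTT exon 1 Q103-GFP, induced with 100 nM tebufenozide and co-treated with library compounds in a dose series (1536-well, 1500 cells/well). Cytoprotection read as ATP content by ATPlite luminescence.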
aGal spleen mod: alpha-galactosidase A (human) modulation | 240,000 compounds, 0.008% hits | Potency, µM (highest dose often 80 µM), for inactives: at the top dose activity change, negative = inhibition, actives largely listed as inhibitors | AID 2107 | human spleen homogenate, 4MU-alpha-Gal fluorescence, 40 min | P06280;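 also: potency is read from the fitted curve at half-maximal effect; 0% = enzyme with vehicle and -100% = no enzyme basal signal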
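Fluorogenic readout (Ex 365/Em 440 nm) of 4-methylumbelliferone released from 1 mM 4-MU-alpha-galactoside by spleen homogenate, 40 min at 37C, pH 5.0. Data normalized to no-enzyme and enzyme controls; Hill-equation AC50 from compound titrations.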
Numbers without * were called inactive; ? = inconclusive; . = not tested or not shown; [ ] = remark or other dose. Calls follow the shape of the dose curve; as a rule, active = well fitted curve in the direction sought with a large enough effect; inconclusive = small, poorly fitted or top-dose-only effect, or another doubt; inactive = no such curve, though single readings can be large; an effect the other way counts as inactive or inconclusive.

SMILES	GLA inh pH 4.5	ERK EGF inh	HTT aggregate	HTT ATP protect	aGal spleen mod
Cn1c(=O)[nH]c(=O)c2[nH]cnc21	-3	2%	.	-39%	0%
CCC(C)(C)c1ccc(OCCCC[n+]2ccc(C)cc2)c(C(C)(C)CC)c1	-6	?	18µM*	-80%	?
CCCOc1cccc(NC(=O)c2c(-c3ccccc3)noc2C)c1	0	.	6.3µM*	3%	8%
O=c1cnc2cnc(Nc3ccccc3)nc2n1C1CC1	.	.	.	20µM*	4%
COc1ccc(Cl)c(N2CCN(CCCNC(=O)Nc3ccc(C)cc3)CC2)c1	-11	.	35µM*	-35%	0%
O=S(=O)(Nc1cc(Sc2cccc3cccnc23)c(O)c2ccccc12)c1ccc(F)cc1	-4	3%	22µM*	.	0%
O=C(CCc1ccc(S(=O)(=O)NCCc2ccccc2)cc1)N1CCN(Cc2ccc3c(c2)OCO3)CC1	0	.	4%[9.22 µM]	-1%	6%
COc1cccc(CNc2ccc3nc(-c4ccc(N)cc4)c(OC)n3n2)c1	-11	1%	.	-12%	-3%
O=C1C(=O)c2ccc(-c3ccccc3)cc2-c2ccccc21	4	5%	4.5µM*	-97%[10 µM]	1%
Cc1ccccc1N1C(=O)c2cc(N)ccc2N/C1=C\F	.	.	10%	17%	.
Cc1ccc(C2CC(C(F)(F)F)n3nc(C(=O)NCc4c(C)nn(C)c4C)c(Cl)c3N2)cc1 (centres undefined)	1	.	13µM*	-30%	4%
Cc1cc(O)c2c(c1)OC1(C)CCC3C(C)(C)CCCC34COC2C14 (centres undefined)	.	.	-15%	-25%	.
CC(C)C(=O)N1CCN(c2ccc(NC(=O)COc3ccccc3[N+](=O)[O-])cc2)CC1	7	32µM*	-14%[9.22 µM]	-168%	-6%
CC[Si](CC)(CC)O[C@H]([C@@H](C)COCOC)[C@@H](C)COCc1ccc(OC)cc1	.	.	.	.	-1%
COc1ccc(Br)cc1-c1noc(-c2ccccc2F)n1	1	.	4µM*	-25%	-15%
COc1cc(O)c(C(CCN2CCN(c3ccccc3)CC2)c2ccc(N(C)C)cc2)c(OC)c1 (centres undefined)	-8	18µM*	-32%[9.22 µM]	-9%[10 µM]	6%
CC(C)CCC[C@@H](C)[C@H]1CC[C@H]2[C@@H]3CC[C@@H]4C[C@H](O)CC[C@]4(C)[C@H]3CC[C@]12C	.	.	13%	11%	.
COc1ccc(-c2c(C3C4C=CCC(C)C4C(=O)N3Cc3ccccc3)ccc3ccccc23)cc1OC (centres undefined)	.	.	.	.	8%
c1ccc(CCc2nc(-c3cccnc3)no2)cc1	-13	.	-13%	5%	0%
CN(C)S(=O)(=O)Oc1cccc(C(=O)Nc2ccc(Cl)c(Cl)c2)c1	-11	.	13µM*	-46%	-4%
O=[N+]([O-])c1ccc(O)c2ncccc12	5	.	3.5µM*	-289%	-4%
CC(/C=C/C(=O)NO)=C\[C@@H](C)C(=O)c1ccc(N(C)C)cc1	-13	.	.	-175%	-8%
CNC(=O)COC(=O)c1ccc(Cl)c(S(=O)(=O)N2CCCC2)c1	-1	4%	?	2.8µM*	3%
CNC(=O)[C@]1(C(F)(F)F)C[C@H](CCC2CCCCC2)CCCO1	.	.	.	.	3%
COC(=O)c1ccccc1S(=O)(=O)N(Cc1cc2ccc(OC)cc2[nH]c1=O)CC1CCCO1 (centres undefined)	-4	.	3.5µM*	-4%[10 µM]	-5%
SMILES	GLA inh pH 4.5	ERK EGF inh	HTT aggregate	HTT ATP protect	aGal spleen mod
O=C(Nc1ccc(Cl)cc1)/C(=C/c1ccc([N+](=O)[O-])cc1)c1nc2ccccc2s1	-5	-6%	7.1µM*	-197%	-2%
COc1cc(NC(=O)c2cc3nc(C)cc(C)n3n2)c(OC)cc1Cl	-19	.	.	14µM*	6%
COc1ccc(C(=O)n2cc(C(=O)c3cc(C)ccc3O)cn2)cc1	2	-6%	32µM*	3%[10 µM]	0%
O=C(CCl)Nc1ccc(-c2ccccc2)cc1	17	3%	18µM*	-7%	-2%
CC(C)(C)CC(C)(C)c1ccc(O)c(-n2nc3ccccc3n2)c1	.	.	-22%	-31%	.
CC[C@H](C)[C@H](NC(=O)[C@H](C)NC(=O)CNC(=O)[C@H](CCCCN)NC(=O)[C@H](CC(N)=O)NC(=O)[C@H](CO)NC(=O)CN)C(=O)N[C@H](C(=O)NCC(=O)N[C@@H](CC(C)C)C(=O)N[C@@H](CCSC)C(=O)O)[C@@H](C)CC	.	.	.	.	0%
CCCOC(=O)N1CCN(/[N+]([O-])=N/Oc2ccc([N+](=O)[O-])cc2[N+](=O)[O-])CC1	.	.	.	.	-5%
C[C@H](N)C(=O)N[C@@H](C)P(=O)(O)O	.	.	-6%	-7%	.
CCCN(Cc1cc2cc(C)ccc2[nH]c1=O)C(=O)c1cccc(OC)c1	3	.	10µM*	-26%[0.074 µM]	3%
Cc1ccc2c(Br)cc(Br)c(O)c2n1	.	.	-27%	-47%	.
CCc1nnc(NC(=O)c2ccc(S(=O)(=O)N3CCCc4ccccc43)cc2)o1	-2	.	8.9µM*	-69%[10 µM]	-1%
CO[C@]12C[C@@H](COC(=O)c3cncc(Br)c3)CN(C)[C@@H]1Cc1cn(C)c3cccc2c13	-4	-10%	-10%	3%[1.9 µM]	3%
COc1ccc(OCC2Cc3c(-c4ccccc4)nc4c(c3CO2)CN(CCOc2ccccc2)CC4)cc1 (centres undefined)	.	.	.	5%[10 µM]	0%[17.5 µM]
COc1ccc(NC(=O)c2ccc(C#N)cc2)cc1NS(=O)(=O)c1ccc(F)cc1	0	10%	24%	1µM*	-7%
COC1=C(Nc2ccc(O)cc2)C(=O)c2ccccc2C1=O	-3	?	15%	7%[10 µM]	7%
CCNc1ncc2nc(-c3ccc(F)cc3)c(=O)n(CCc3ccccc3)c2n1	.	.	.	-58%	14%
COc1ccc(C(=O)C[n+]2cccc(C)c2C)cc1[N+](=O)[O-]	-10	-6%	10%[9.22 µM]	-12%[10 µM]	12%
CC(C)Cn1c(N)c(C(=O)COC(=O)c2ccc(O)cc2)c(=O)n(C)c1=O	-14	?	25%	.	1%
